Screening data (PubChem BioAssay)
TDP1 cell noCPT: qHTS for Inhibitors of human tyrosyl-DNA phosphodiesterase 1 (TDP1): qHTS in cells in absence of CPT | DT40 Tdp1-/- hTDP1 cells, no CPT, ATP luminescence, 48 h | Potency, µM (doses to about 46.2 µM), inactives show top-dose activity change, negative = growth inhibition, most hits filed as inhibitors | 420,000 tested, 15% active; note: % is set by controls: 0 for no effect and ±100 for the full control effect; nearly all actives have a fitted effect of over 55% in size
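No-CPT arm: Tdp1-/-;hTDP1 DT40 cells (400/well) plus compounds, incubated ≥48 hr at 37 °C. Readout CellTiter-Glo luminescence.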
TDP1 inh: inhibitors of human tyrosyl-DNA phosphodiesterase TDP1. Q9NUW8. recombinant TDP1, AlphaScreen DNA substrate cleavage. Potency, µM (top dose mostly 130 µM), for the others: at the top dose activity change, negative = inhibition, most hits filed as inhibitors. 350,000 tested, 0.28% active; note: % is set by controls: 0 for no effect and ±100 for the full control effect; nearly all actives have a fitted effect of over 40% in size
Target sequence (Q9NUW8 whole entry, looked up): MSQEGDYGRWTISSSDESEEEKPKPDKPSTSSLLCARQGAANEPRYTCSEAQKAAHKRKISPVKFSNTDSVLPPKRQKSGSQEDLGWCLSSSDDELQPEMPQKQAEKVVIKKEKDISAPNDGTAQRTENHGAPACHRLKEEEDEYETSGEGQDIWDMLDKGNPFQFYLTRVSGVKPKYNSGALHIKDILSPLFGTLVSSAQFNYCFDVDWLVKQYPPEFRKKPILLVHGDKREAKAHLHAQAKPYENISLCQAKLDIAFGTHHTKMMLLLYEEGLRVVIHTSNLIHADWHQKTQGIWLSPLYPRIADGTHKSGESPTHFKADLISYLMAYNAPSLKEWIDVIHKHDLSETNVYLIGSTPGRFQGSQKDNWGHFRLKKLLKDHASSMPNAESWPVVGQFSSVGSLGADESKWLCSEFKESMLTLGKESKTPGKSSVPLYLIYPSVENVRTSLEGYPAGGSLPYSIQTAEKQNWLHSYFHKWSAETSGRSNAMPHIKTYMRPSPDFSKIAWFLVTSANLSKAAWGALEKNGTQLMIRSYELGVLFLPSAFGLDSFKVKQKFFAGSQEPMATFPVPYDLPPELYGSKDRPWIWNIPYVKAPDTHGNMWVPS
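Signal: AlphaScreen proximity between streptavidin donor and anti-FITC acceptor beads on intact substrate. Reaction: Tdp1 1 nM, substrate 15 nM final, 5 min RT after 15 min compound preincubation.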
TDP1 cell CPT: growth inhibition of DT40 Tdp1-/-;hTDP1 cells with camptothecin (screen for TDP1 inhibitors); AID 686979; chicken DT40 Tdp1-/-;hTDP1 cells + 20 nM CPT, ATP luminescence, 48 h; Potency, µM (doses to about 46.2 µM), inactives show top-dose activity change, negative = growth inhibition, most hits filed as inhibitors; 420,000 tested, 12% active; note: % is set by controls: 0 for no effect and ±100 for the full control effect; nearly all actives have a fitted effect of over 55% in size
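Cell growth measured by CellTiter-Glo luminescence after a minimum 48 h, 37 C compound exposure with 20 nM CPT in Tdp1-knockout DT40 cells stably expressing hTDP1, seeded 400/well; qHTS titration format.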
ClpP mod: qHTS Assay for Activators of ClpP | ATP-dependent Clp protease proteolytic subunit (Bacillus subtilis (strain 168)), P80244 | purified B. subtilis ClpP, FRET peptide cleavage, 20 min | Potency, µM (series often up to 57.5 µM), for inactives: at the top dose activity change, negative = active | 340,000 tested, 1.9% active | AID 651965, 2013; active = well fitted falling curve with a large enough effect; inconclusive = small, poorly fitted or top-dose-only effect; inactive = no such curve, though single readings can be large or run the other way; note: the source files actives as falling curves though it sought activators and does not explain the sign; nearly all actives have a fitted effect of over 65% in size
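Purified B. subtilis ClpP, 10 microg/mL final in Tris/HCl pH8 with KCl, BSA, glycerol and Tween-20, cleaved an Abz/nitrotyrosine-quenched decapeptide. Fluorescence (ex 320, em 430) was read at 0 and 20 min at room temperature. Delta was normalized to 5.8 microM ADEP and DMSO/no-enzyme controls.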
* = called active by the depositor; ? = inconclusive; · = not tested or not shown; [ ] = remark or other dose. Sampled rows, rich in hits. Any-hit rate of the full collection: about 17%. Unless noted, calls come from the whole dose curve; as a rule, active = well fitted curve in the direction sought with a large enough effect; inconclusive = small, poorly fitted or top-dose-only effect, or another doubt; inactive = no such curve, though single readings can be large; an effect the other way counts as inactive or inconclusive. Potency is the fitted concentration of half-maximal effect.

SMILES | TDP1 cell noCPT | TDP1 inh | TDP1 cell CPT | ClpP mod
CCOCCCn1c(=N)c(C(=O)NC2CCCC2)cc2c(=O)n3cc(C)ccc3nc21 | -2% | · | -23% | 4%
Cc1sc2ncnc(N3CCN(CCOc4ccc(Cl)cc4)CC3)c2c1C | 2.5µM* | 6% | 2.5µM* | -3%
Cc1ccc(CC2(C)C(=O)Nc3c(Cl)ccc(Cl)c32)cc1 (centres undefined) | 16µM* | · | ? | 0%
C[C@H](CO)N1C[C@H](C)[C@@H](CN(C)Cc2ccc(C(F)(F)F)cc2)OCc2cnnn2CCCC1=O | ? | · | 26µM* | -1%
CNS(=O)(=O)c1cn(CC(=O)N2CCN(c3ccc(C)cc3C)CC2)cc1S(=O)(=O)NC | -29% | -6% | -14% | 2%
CC(=O)c1c(C)n(CC(=O)NCc2ccc3c(c2)OCO3)c2ccccc12 | 14µM* | 4% | 13µM* | 1%
COc1cc([N+](=O)[O-])ccc1-c1ccc(/C=C2\C(=O)ON=C2c2ccccc2)o1 | 9.2µM* | · | 12µM* | -1%
CC(=O)Nc1ccc2c3c(cccc13)CC2 | -20% | · | -46% | -2%
COc1ccc(Nc2cc(C)c3cc(NC(=O)Cc4c(F)cccc4Cl)ccc3n2)cc1 | 13µM* | 5% | 16µM* | -17%
COc1ccccc1-n1c(SCC(=O)N2CCOCC2)nc2ccccc2c1=O | -20% | · | 7% | ·
COc1ccc(NC(=O)[C@@H](c2ccccc2)N2Cc3ccccc3C2=O)cc1OC | -25% | 7% | -19% | -3%
N#Cc1ccccc1NC(=O)C(=O)NCC(c1cccnc1)N1CCc2ccccc2C1 (centres undefined) | ? | 4% | ? | -1%
CN(C(=O)c1cccc(NC(=O)Cc2ccc(NC(=O)C3CCN(C(=O)C4CCCC4)CC3)cc2)c1)C1CCCC1 | ? | · | ? | -2%
CC(C)(C)NC(=O)C[C@H]1C[C@H](C(=O)N2CCOCC2)[C@@]2(CCC3CCCC3)c3[nH]c4ccc(Cl)cc4c3CCN2C1=O | 16µM* | 1%[56.1 µM] | ? | -1%
O=C(CCNS(=O)(=O)c1ccc2nsnc2c1)N1CCN(c2ccncc2)CC1 | 16µM* | 1% | ? | 0%
Cn1c(=O)c2c(nc(NCc3ccc4c(c3)OCO4)n2Cc2ccc(F)cc2)n(C)c1=O | 6.5µM* | 9% | 9.2µM* | -1%
O=C(N/N=C/c1ccsc1)c1c[nH]c2ccccc12 | -19% | 2% | -15% | -1%
Cc1cc(OCC(=O)Nc2sc3c(c2C#N)CCC(C)C3)ccc1Cl (centres undefined) | ? | 0%[12.3 µM] | -29% | 0%
O=C(Oc1ccccc1C(=S)N1CCOCC1)c1ccc([N+](=O)[O-])cc1[N+](=O)[O-] | -20% | -9% | -12% | ·
Cc1ccnc(NC2c3ccccc3C(=O)N2Cc2ccccc2Cl)c1 (centres undefined) | 26µM* | 8% | ? | 1%
CC(=O)Nc1ccc(S(=O)(=O)Nc2cc(C)cn(Cc3ccccc3)c2=O)cc1 | 7.3µM* | 14% | ? | ·
CCOC(=O)c1ccc2ncc(C(=O)OCC)c(NCc3ccco3)c2c1 | 23µM* | 0% | 15µM* | 69%
NC(=O)C1CCN(C(=O)c2cc(-c3ccc(Cl)cc3)nc3ccccc23)CC1 | ? | 0% | 1% | -7%
CC1=NN(c2ccccc2)C(=O)C1C(=O)c1ccc(Cl)cc1 (centres undefined) | 23µM* | 8% | 21µM* | 2%
COc1ccc(-n2nc3c(N4CCC(C(=O)NCc5ccccc5C)CC4)nnc(C)c3c2C)cc1 | 7.3µM* | -13% | 18µM* | ?
SMILES | TDP1 cell noCPT | TDP1 inh | TDP1 cell CPT | ClpP mod
COc1cccc(-c2cccc(NC(=O)C3CCN(Cc4nccs4)CC3)c2)c1 | -2% | 1% | 14% | 0%
NC(=O)[C@@H]1CCCN1Cc1nc(-c2ccccc2)no1 | -1% | -5% | 1% | ·
COc1ccc2[nH]c3c(=O)n(CCN4CCOCC4)cnc3c2c1 | -15% | 0% | 4% | ·
Cc1c(C(=O)N2CCN(c3ccccn3)CC2)sc2ncnc(N3CCN(c4ccccc4)CC3)c12 | 12µM* | · | ? | 0%
CN(C(=O)c1cccc(NC(=O)Cc2ccc(NC(=O)C3CCCN(C(=O)C4CCCCC4)C3)cc2)c1)C1CCC1 (centres undefined) | ? | · | ? | 1%
CCN(CC)S(=O)(=O)c1cccc(C(=O)N/N=C/c2cccc(O)c2O)c1 | 4.6µM* | 5% | 3.7µM* | -1%
Cc1cccc(NC2=NCC(=O)N2Cc2cccs2)c1 | -2% | 2% | 1% | ·
COCCNC(=O)c1cccc(-n2c(C)nc3cccnc32)c1 | -13% | 0% | -3% | 4%
O=S(=O)(c1cc(F)ccc1F)N1CCN(c2ncnc3ccccc23)CC1 | 2.1µM* | -1% | 2.3µM* | -4%
Nc1ccccc1/C=C/c1ccccc1N | ? | · | -12% | ·
Cc1ccc(OCC(=O)NNC(=S)NC(=O)C2CC2)c(C)c1 | · | 0% | · | ·
CCC(C)c1ccc(OCC(=O)NNC(=O)C2CCCCC2)cc1 (centres undefined) | -2% | 2% | 0% | 0%
COc1ccc(Cl)cc1-c1cc(C(=O)NCc2cc(C(F)(F)F)cc(C(F)(F)F)c2)[nH]n1 | 15µM* | · | ? | ?
Cc1cc(C)c(-n2c(SCc3nc4ccccc4s3)n[nH]c2=O)c(C)c1 | 29µM* | -1% | ? | -6%
O=[N+]([O-])c1ccc(N2CCc3ccccc3C2)cc1 | 18µM* | · | ? | 2%
CC1(C(=O)NCc2ccccc2Br)CCN1Cc1ccc(-c2ccccn2)cc1 (centres undefined) | 18µM* | · | 15µM* | -2%
Cc1cccc(CC(=O)NCCS(=O)(=O)N2CCN(c3ccccc3)CC2)c1 | ? | · | ? | -1%
COc1ccc(OCCN2CCC(C(=O)NC(c3ccc(F)cc3)c3ncccc3C)CC2)cc1 (centres undefined) | 16µM* | · | ? | 1%
COCCOC(=O)c1c(C)nc(SCC(=O)Nc2ccc(C)cc2)c(C#N)c1-c1ccco1 | ? | 0% | ? | -17%
COc1cc(OC)c(NC(=O)Cn2c(=O)cc(C)c3c(C)nn(-c4ccc(C)cc4)c32)cc1Cl | ? | 6% | ? | -2%
CCOC(=O)c1cnc2c(C)cccc2c1NCc1ccco1 | -19% | 1% | -25% | -18%
COc1ccc(CCNC(=O)c2cccc(Nc3nc4ccccc4nc3-n3nc(C)cc3C)c2)cc1OC | 4.6µM* | -2% | 5.2µM* | -14%
COCCNC(=S)N/N=C(\C)c1cccc(OC)c1 | 11% | 1% | 13% | ·
C#CCOc1ccccc1C(N)=O | -11% | · | 2% | 0%
CCC(C)c1ccccc1N1CC(C(=O)NCCCn2nc(C)cc2C)CC1=O (centres undefined) | 1% | 1% | -16% | -1%
CC(=O)OCCCNc1cc(SCc2ccco2)c2nonc2c1[N+](=O)[O-] | ? | -3% | 21µM* | -2%
